Test results as given in PubChem BioAssay AID1159580 (chemical genetic matrix, 2015).
The whole screen tested about 5,500 compounds, of which about 2,000 (36%) were called active. Inconclusive results (about 18%) are left out. Rule as the data show it: active = normalized growth mostly below about 0.91 (no sharp cut-off); inconclusive = no clear call, values can overlap the other calls; inactive = mostly above about 0.92. Some of the results follow.

Assay: chemical genetic growth profiling, strain panel (AID 1159580);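 also: tested at 20 µM; growth read once vehicle control cultures reached saturation at 30 °C; 1 = growth at the plate median or of vehicle wells; lower values mean less growth of the strain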
Conditions: growth OD
[1] = S. cerevisiae deletion strains, locus YDL101C, strain DUN1, hits give low values
[2] = S. cerevisiae deletion strains, locus YHR030C, strain SLT2, hits give low values
[3] = S. cerevisiae deletion strains, locus YAR019C, strain CDC15, hits give low values
[4] = S. cerevisiae deletion strains, locus YBL105C, strain PKC1, hits give low values
[5] = S. cerevisiae deletion strains, locus YBR135W, strain CKS1, hits give low values
[6] = S. cerevisiae deletion strains, locus YBR136W, strain MEC1, hits give low values
[7] = S. cerevisiae deletion strains, locus YBR160W, strain CDC28, hits give low values
[8] = S. cerevisiae deletion strains, locus YDL017W, strain CDC7, hits give low values
[9] = S. cerevisiae deletion strains, locus YDL028C, strain MPS1, hits give low values
[10] = S. cerevisiae deletion strains, locus YDL108W, strain KIN28, hits give low values
[11] = S. cerevisiae deletion strains, locus YDL132W, strain cdc53, hits give low values
[12] = S. cerevisiae deletion strains, locus YDL214C, strain PRR2, hits give low values
[13] = S. cerevisiae deletion strains, locus YDR052C, strain DBF4, hits give low values
[14] = S. cerevisiae deletion strains, locus YDR054C, strain cdc34, hits give low values
[15] = S. cerevisiae deletion strains, locus YDR226W, strain ADK1, hits give low values
[16] = S. cerevisiae deletion strains, locus YDR477W, strain SNF1, hits give low values
[17] = S. cerevisiae deletion strains, locus YER123W, strain YCK3, hits give low values
[18] = S. cerevisiae deletion strains, locus YER133W, strain GLC7, hits give low values
[19] = S. cerevisiae deletion strains, locus YFL009W, strain cdc4, hits give low values
[20] = S. cerevisiae deletion strains, locus YFL029C, strain CAK1, hits give low values
[21] = S. cerevisiae deletion strains, locus YFR003C, strain YPI1, hits give low values
[22] = S. cerevisiae deletion strains, locus YFR019W, strain FAB1, hits give low values
[23] = S. cerevisiae deletion strains, locus YFR028C, strain CDC14, hits give low values
[24] = S. cerevisiae deletion strains, locus YGR040W, strain KSS1, hits give low values
[25] = S. cerevisiae deletion strains, locus YGR052W, strain FMP48, hits give low values
[26] = S. cerevisiae deletion strains, locus YGR092W, strain DBF2, hits give low values
[27] = S. cerevisiae deletion strains, locus YHR079C, strain IRE1, hits give low values
[28] = S. cerevisiae deletion strains, locus YHR082C, strain KSP1, hits give low values
[29] = S. cerevisiae deletion strains, locus YHR205W, strain SCH9, hits give low values
[30] = S. cerevisiae deletion strains, locus YIL147C, strain SLN1, hits give low values
[31] = S. cerevisiae deletion strains, locus YJL095W, strain BCK1, hits give low values
[32] = S. cerevisiae deletion strains, locus YJL157C, strain FAR1, hits give low values
[33] = S. cerevisiae deletion strains, locus YJR016C, strain ILV3, hits give low values
[34] = S. cerevisiae deletion strains, locus YJR066W, strain TOR1 (second series), hits give low values
[35] = S. cerevisiae deletion strains, locus YJR066W, strain TOR1, hits give low values
[36] = S. cerevisiae deletion strains, locus YKL048C, strain ELM1, hits give low values
[37] = S. cerevisiae deletion strains, locus YKL067W, strain YNK1, hits give low values
[38] = S. cerevisiae deletion strains, locus YKL101W, strain HSL1, hits give low values
[39] = S. cerevisiae deletion strains, locus YKL193C, strain SDS22, hits give low values
[40] = S. cerevisiae deletion strains, locus YKL203C, strain TOR2, hits give low values
[41] = S. cerevisiae deletion strains, locus YLR113W, strain HOG1, hits give low values
[42] = S. cerevisiae deletion strains, locus YLR133W, strain CKI1, hits give low values
[43] = S. cerevisiae deletion strains, locus YLR403W, strain SFP1, hits give low values
[44] = S. cerevisiae deletion strains, locus YML070W, strain DAK1, hits give low values
[45] = S. cerevisiae deletion strains, locus YMR001C, strain CDC5, hits give low values
[46] = S. cerevisiae deletion strains, locus YMR205C, strain PFK2 (second series), hits give low values
[47] = S. cerevisiae deletion strains, locus YMR277W, strain FCP1, hits give low values
[48] = S. cerevisiae deletion strains, locus YNL006W, strain LST8, hits give low values
[49] = S. cerevisiae deletion strains, locus YNL020C, strain ARK1, hits give low values
[50] = S. cerevisiae deletion strains, locus YNL161W, strain CBK1, hits give low values
[51] = S. cerevisiae deletion strains, locus YNL183C, strain NPR1, hits give low values
[52] = S. cerevisiae deletion strains, locus YNL207W, strain RIO2, hits give low values
[53] = S. cerevisiae deletion strains, locus YNL222W, strain SSU72, hits give low values
[54] = S. cerevisiae deletion strains, locus YNL307C, strain MCK1 (second series), hits give low values
[55] = S. cerevisiae deletion strains, locus YOL078W, strain AVO1, hits give low values
[56] = S. cerevisiae deletion strains, locus YOL136C, strain PFK27, hits give low values
[57] = S. cerevisiae deletion strains, locus YOR061W, strain CKA2, hits give low values
[58] = S. cerevisiae deletion strains, locus YOR119C, strain RIO1, hits give low values
[59] = S. cerevisiae deletion strains, locus YOR231W, strain MKK1, hits give low values
[60] = S. cerevisiae deletion strains, locus YOR329C, strain SCD5, hits give low values
[61] = S. cerevisiae deletion strains, locus YPL031C, strain PHO85, hits give low values
[62] = S. cerevisiae deletion strains, locus YPL153C, strain RAD53, hits give low values
[63] = S. cerevisiae deletion strains, locus YPL204W, strain HRR25, hits give low values
[64] = S. cerevisiae deletion strains, locus YPL209C, strain IPL1, hits give low values
[65] = S. cerevisiae deletion strains, locus YPL256C, strain CLN2, hits give low values
[66] = S. cerevisiae deletion strains, locus YPR025C, strain CCL1, hits give low values
[67] = S. cerevisiae deletion strains, locus YPR106W, strain ISR1, hits give low values
[68] = S. cerevisiae deletion strains, locus YPR111W, strain DBF20, hits give low values
[69] = S. cerevisiae deletion strains, strain NNK1, hits give low values
[70] = S. cerevisiae deletion strains, strain TSCII, hits give low values

Measured: normalized growth

O=C1NC(c2ccccc2Cl)Nc2ccccc21 (centres undefined)
inactive: S. cerevisiae deletion strains, locus YAL013W, strain DEP1, hits give low values 0.997 | S. cerevisiae deletion strains, locus YBR229C, strain ROT2, hits give low values 1 | S. cerevisiae deletion strains, locus YCL061C, strain MRC1, hits give low values 0.992 | [1] 1.01 | S. cerevisiae deletion strains, locus YDL134C, strain PPH21, hits give low values 1.01 | S. cerevisiae deletion strains, locus YDR150W, strain NUM1, hits give low values 0.998 | S. cerevisiae deletion strains, locus YEL061C, strain CIN8, hits give low values 0.981 | S. cerevisiae deletion strains, locus YGR078C, strain PAC10, hits give low values 0.997 | [2] 1.04 | S. cerevisiae deletion strains, locus YHR087W, strain rtc3, hits give low values 0.998 | S. cerevisiae deletion strains, locus YJL187C, strain SWE1, hits give low values 0.993 | S. cerevisiae deletion strains, locus YJR043C, strain POL32, hits give low values 1.02 | S. cerevisiae deletion strains, locus YJR075W, strain HOC1, hits give low values 0.97 | S. cerevisiae deletion strains, locus YLR039C, strain RIC1, hits give low values 0.973 | S. cerevisiae deletion strains, locus YLR058C, strain SHM2 (second series), hits give low values 1 | S. cerevisiae deletion strains, locus YLR085C, strain ARP6, hits give low values 0.951 | S. cerevisiae deletion strains, locus YLR262C, strain YPT6, hits give low values 0.977 | S. cerevisiae deletion strains, locus YML094W, strain GIM5, hits give low values 0.989 | S. cerevisiae deletion strains, locus YMR219W, strain ESC1, hits give low values 1 | S. cerevisiae deletion strains, locus YMR263W, strain SAP30, hits give low values 1.01 | S. cerevisiae deletion strains, locus YNL153C, strain GIM3, hits give low values 1 | S. cerevisiae deletion strains, locus YNL298W, strain CLA4 (second series), hits give low values 0.997 | S. cerevisiae deletion strains, locus YNL322C, strain KRE1, hits give low values 0.99 | S. cerevisiae deletion strains, locus YNR030W, strain Alg12, hits give low values 0.984 | S. cerevisiae deletion strains, locus YPL055C, strain LGE1, hits give low values 1.03 | S. cerevisiae deletion strains, locus YPL241C, strain CIN2, hits give low values 0.981 | S. cerevisiae deletion strains, locus YPR135W, strain CTF4, hits give low values 1.05 | S. cerevisiae strains, strain wild type, hits give low values 1.01

O=C1Nc2ccccc2/C1=N/N=C\c1cc(Br)cc(Br)c1O
inactive: [3] 0.947 | [4] 0.959 | [5] 0.964 | [6] 0.955 | [7] 0.959 | [8] 0.957 | [9] 0.95 | [1] 0.946 | [10] 0.957 | [11] 0.944 | [13] 0.944 | [14] 0.916 | [15] 0.951 | [19] 0.945 | [20] 0.949 | [21] 0.947 | [23] 0.964 | [30] 0.948 | [33] 0.969 | [39] 0.937 | [45] 0.945 | [47] 0.959 | [50] 0.943 | [52] 0.957 | [53] 0.96 | [55] 0.937 | [60] 0.937 | [64] 0.967 | [66] 0.959 | [67] 0.943 | [68] 0.933 | [70] 0.951
active: [12] 0.231 | [16] 0.246 | [17] 0.233 | [18] 0.249 | [22] 0.396 | [24] 0.278 | [25] 0.132 | [26] 0.121 | [2] 0.128 | [27] 0.132 | [28] 0.124 | [29] 0.0116 | [31] 0.112 | [32] 0.147 | [34] 0.393 | [35] 0.114 | [36] 0.303 | [37] 0.194 | [38] 0.225 | [40] 0.209 | [41] 0.331 | [42] 0.134 | [43] 0.0728 | [44] 0.259 | [46] 0.204 | [48] 0.764 | [49] 0.114 | [51] 0.128 | [54] 0.128 | [56] 0.198 | [57] 0.105 | [58] 0.184 | [59] 0.139 | [61] 0.203 | [62] 0.196 | [63] 0.199 | [65] 0.313 | [69] 0.34

O=C1Nc2ccccc2/C1=N/N=C\c1ccccc1Cl
inactive: [3] 0.975 | [4] 0.967 | [5] 0.986 | [6] 0.966 | [7] 0.972 | [8] 0.97 | [9] 0.97 | [1] 0.97 | [10] 0.969 | [11] 0.977 | [12] 0.92 | [13] 0.968 | [14] 0.97 | [15] 0.987 | [16] 0.909 | [17] 0.85 | [18] 0.928 | [19] 0.978 | [20] 0.982 | [21] 0.966 | [22] 0.935 | [23] 0.987 | [24] 0.903 | [25] 0.838 | [26] 0.867 | [27] 0.906 | [28] 0.918 | [29] 0.858 | [30] 0.973 | [31] 0.798 | S. cerevisiae deletion strains, locus YJL128C, strain PBS2, hits give low values 0.925 | [32] 0.928 | [33] 0.986 | [34] 0.916 | [35] 0.9 | [36] 0.901 | [37] 0.896 | [38] 0.893 | [39] 0.971 | [40] 0.954 | [42] 0.916 | [43] 0.902 | [44] 0.897 | [45] 0.976 | [46] 0.887 | [47] 0.972 | [48] 0.974 | [49] 0.896 | [50] 0.976 | [51] 0.841 | [52] 0.974 | [53] 0.979 | [54] 0.855 | [55] 0.968 | [56] 0.904 | [57] 0.888 | [58] 0.93 | [59] 0.823 | [60] 0.965 | [61] 0.877 | [62] 0.915 | [63] 0.888 | [64] 0.977 | [65] 0.907 | [66] 0.97 | [67] 0.97 | [68] 0.963 | [69] 0.967 | [70] 0.976
active: [2] 0.83 | [41] 0.708
